Assay results taken from PubChem BioAssay (NCATS).
Records with an inconclusive call do not appear. Entries that show only a call come without a potency. Activity calls are given as the source filed them. Unless noted, the call rests on the fitted dose curve; in most records, active means well fitted curve in the direction sought with a large enough effect; inconclusive means small, poorly fitted or top-dose-only effect, or another doubt; inactive means no such curve, though single readings can be large; an effect the other way counts as inactive or inconclusive. Where a SMILES comes first, the peptide text is derived from it. The star is where a group is joined. Hexanoyl = CCCCCC(=O)*

What was measured:
[1] = target: Calcium and integrin-binding protein 1 (Homo sapiens) (UniProt Q99828); assay: Primary qHTS for Identification of Calcium Integrin Binding Protein 1 (CIB1) Competitor (AID 1508620);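 further: GST tagged CIB1 binding a fluorescein labelled alphaIIb integrin peptide tracer; top concentration of the series differs between compounds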
Sequence of Calcium and integrin-binding protein 1 (Homo sapiens) (Q99828 whole entry, looked up): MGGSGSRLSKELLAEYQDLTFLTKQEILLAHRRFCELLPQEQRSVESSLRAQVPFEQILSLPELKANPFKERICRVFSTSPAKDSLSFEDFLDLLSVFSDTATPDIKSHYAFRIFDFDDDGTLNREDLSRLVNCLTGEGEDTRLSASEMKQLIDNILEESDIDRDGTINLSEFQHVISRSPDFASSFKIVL
Summary of the method: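 CIB1-GST (1 uM final) and compound incubated 15 min at room temperature before adding FITC-alphaIIb peptide tracer (100 nM final). Competition for binding read by fluorescence polarization (ex 480, em 540) after another 15 min at room temperature.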

[2] = target: Cytochrome P450 2D6 (Homo sapiens) (UniProt P10635); assay: Cytochrome P450 family 2 subfamily D member 6 (CYP2D6) small molecule antagonists: luciferase biochemical (cell-free) qHTS assay (AID 1645840; active means well fitted curve in the direction sought with a large enough effect in the repeat runs; an effect the other way counts as inactive or inconclusive; further: nearly all actives have a fitted effect of over 55% in size; further: potency means the concentration at half of the fitted maximal effect)
Sequence of Cytochrome P450 2D6 (Homo sapiens) (P10635 whole entry, looked up): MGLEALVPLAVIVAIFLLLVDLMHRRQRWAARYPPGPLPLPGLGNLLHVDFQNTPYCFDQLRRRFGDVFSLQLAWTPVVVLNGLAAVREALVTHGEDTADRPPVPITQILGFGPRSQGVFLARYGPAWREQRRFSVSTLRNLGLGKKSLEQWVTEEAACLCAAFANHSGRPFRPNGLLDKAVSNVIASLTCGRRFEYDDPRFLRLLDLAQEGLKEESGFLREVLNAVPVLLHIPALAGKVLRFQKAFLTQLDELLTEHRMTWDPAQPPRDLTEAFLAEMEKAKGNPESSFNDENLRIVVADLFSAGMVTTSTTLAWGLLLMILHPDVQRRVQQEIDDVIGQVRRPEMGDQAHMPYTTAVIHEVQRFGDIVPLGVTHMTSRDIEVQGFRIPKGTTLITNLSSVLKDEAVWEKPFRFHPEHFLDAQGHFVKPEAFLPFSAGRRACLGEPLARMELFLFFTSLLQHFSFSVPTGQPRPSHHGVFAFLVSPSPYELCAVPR
Summary of the method: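 P450-Glo CYP2D6 system: proluciferin substrate converted by enzyme to luciferin, read by luminescence proportional to activity. Enzyme-substrate mix with compound 10 min at room temperature, then NADPH regeneration 1 h before detection reagent.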

[3] = target: Cytochrome P450 2C9 (Homo sapiens) (UniProt P11712); assay: Cytochrome P450 family 2 subfamily C member 9 (CYP2C9) small molecule antagonists: luciferase biochemical (cell-free) qHTS assay (AID 1645842; active means well fitted curve in the direction sought with a large enough effect in the repeat runs; an effect the other way counts as inactive or inconclusive; further: nearly all actives have a fitted effect of over 55% in size; further: potency means the concentration at half of the fitted maximal effect)
Sequence of Cytochrome P450 2C9 (Homo sapiens) (P11712 whole entry, looked up): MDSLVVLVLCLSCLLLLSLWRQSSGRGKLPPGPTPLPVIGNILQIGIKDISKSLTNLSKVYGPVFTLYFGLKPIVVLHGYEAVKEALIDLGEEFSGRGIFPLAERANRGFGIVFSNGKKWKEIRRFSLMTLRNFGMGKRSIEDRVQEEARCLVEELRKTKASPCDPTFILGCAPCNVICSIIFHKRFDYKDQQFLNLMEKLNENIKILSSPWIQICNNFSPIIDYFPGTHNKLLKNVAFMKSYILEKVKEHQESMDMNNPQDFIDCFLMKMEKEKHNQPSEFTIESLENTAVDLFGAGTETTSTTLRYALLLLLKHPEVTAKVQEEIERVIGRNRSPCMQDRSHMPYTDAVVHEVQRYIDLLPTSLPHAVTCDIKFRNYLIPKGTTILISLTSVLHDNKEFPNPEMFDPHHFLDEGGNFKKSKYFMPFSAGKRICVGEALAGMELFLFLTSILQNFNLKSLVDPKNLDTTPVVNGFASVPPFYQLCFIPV
Summary of the method: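 P450-Glo CYP2C9 system: proluciferin substrate with enzyme in mix containing 0.4% BSA, 10 min at room temperature, then NADPH regeneration solution added and incubated 1 h at 37C. Detection reagent stopped reaction; luminescence read after 20 min as RLU.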

[4] = Primary qHTS for inhibitors of nuclear receptor binding SET domain protein 2 (NSD2) in an isogenic RCH-ACV NSD2 p.E1099K mutant (9B) (AID 1645876); further: nearly all actives have a fitted effect of over 70% in size; further: potency means the concentration at half of the fitted maximal effect
[5] = Primary qHTS for inhibitors of nuclear receptor binding SET domain protein 2 (NSD2) in an RCH-ACV wild type WT cells (2C) (AID 1645877); further: nearly all actives have a fitted effect of over 70% in size; further: potency means the concentration at half of the fitted maximal effect
[6] = target: Catechol O-methyltransferase (Homo sapiens) (UniProt P21964); assay: Confirmatory Screen for Target Class Profiling of Small Molecule Inhibitors of Methyltransferases (AID 1745852); conditions: MTase-Glo luminescence, SAH detection, recombinant enzyme; measured here: COMT max response; stronger effect = lower value
Sequence of Catechol O-methyltransferase (Homo sapiens) (P21964 whole entry, looked up): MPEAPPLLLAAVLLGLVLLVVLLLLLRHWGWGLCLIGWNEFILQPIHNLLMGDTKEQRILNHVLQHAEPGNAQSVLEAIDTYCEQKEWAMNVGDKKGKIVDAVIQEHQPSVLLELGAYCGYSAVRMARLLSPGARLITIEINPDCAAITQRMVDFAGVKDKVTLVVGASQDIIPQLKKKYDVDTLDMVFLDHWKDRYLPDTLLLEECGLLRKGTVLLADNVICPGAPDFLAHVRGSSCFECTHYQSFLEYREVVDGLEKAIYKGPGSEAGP

[7] = target: Guanidinoacetate N-methyltransferase (Homo sapiens) (UniProt Q14353); assay: as above; conditions: MTase-Glo luminescence, SAH detection, recombinant enzyme; activity change, negative = inhibition: at 57.3 µM (top of the series) unless noted
[8] = target: Nicotinamide N-methyltransferase (Homo sapiens) (UniProt P40261); assay: as above; conditions: MTase-Glo luminescence, SAH detection, recombinant enzyme; measured here: NNMT max response; stronger effect = lower value
Sequence of Nicotinamide N-methyltransferase (Homo sapiens) (P40261 whole entry, looked up): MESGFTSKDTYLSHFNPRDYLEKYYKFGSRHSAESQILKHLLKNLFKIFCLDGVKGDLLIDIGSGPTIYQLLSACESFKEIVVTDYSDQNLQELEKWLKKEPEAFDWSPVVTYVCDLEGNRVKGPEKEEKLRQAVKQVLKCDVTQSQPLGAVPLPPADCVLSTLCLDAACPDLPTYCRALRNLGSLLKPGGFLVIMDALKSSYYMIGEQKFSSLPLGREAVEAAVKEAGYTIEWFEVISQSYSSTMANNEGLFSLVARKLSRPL

[9] = target: Phenylethanolamine N-methyltransferase (Homo sapiens) (UniProt P11086); assay: as above; conditions: MTase-Glo luminescence, SAH detection, recombinant enzyme; measured here: PNMT max response; stronger effect = lower value
Sequence of Phenylethanolamine N-methyltransferase (Homo sapiens) (P11086 whole entry, looked up): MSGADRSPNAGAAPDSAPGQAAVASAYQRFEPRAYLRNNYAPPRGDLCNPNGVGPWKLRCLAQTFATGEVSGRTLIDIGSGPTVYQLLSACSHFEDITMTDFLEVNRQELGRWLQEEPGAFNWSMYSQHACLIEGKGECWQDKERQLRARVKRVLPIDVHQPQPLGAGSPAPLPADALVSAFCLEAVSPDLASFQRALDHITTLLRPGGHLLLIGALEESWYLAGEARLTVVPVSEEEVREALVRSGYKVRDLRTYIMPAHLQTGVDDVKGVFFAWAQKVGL

SMILES | Potency [1] | Potency [2] | Potency [3] | Potency [4] | Potency [5] | activity [6] [%] | activity change, negative = inhibition [7] [%] | activity [8] [%] | activity [9] [%]
COc1cc(Nc2nc3ccccc3nc2NS(=O)(=O)c2cccc(NC(=O)c3ccc(C)c(OC)c3)c2)cc(OC)c1 | inactive | inactive | 1.51 µM (active) | inactive | inactive | – | – | – | –
CCCCS(=O)(=O)NC(Cc1ccc(OCCCCC2CCNCC2)cc1)C(=O)O (configuration not stated) | inactive | inactive | inactive | inactive | inactive | – | – | – | –
Oc1ccc(CC2NCCc3cc(O)c(O)cc32)cc1 (configuration not stated) | inactive | inactive | inactive | inactive | inactive | – | – | – | –
CCC1(O)CC2c3cc(OC)c(OC)cc3CCN2CC1CC(C)C (configuration not stated) | inactive | 0.849 µM (active) | inactive | inactive | inactive | – | – | – | –
O=C(NC1CCN(CC(F)(F)F)CC1)c1ccc(-c2cccc(F)c2)nc1 | inactive | inactive | inactive | inactive | inactive | – | – | – | –
CCC(C)(C)C1CCc2c(sc(NC(=O)c3ccc(Br)cc3)c2C#N)C1 (configuration not stated) | inactive | inactive | inactive | inactive | inactive | – | – | – | –
CCCN(CCN1CCN(c2ccccc2OC)CC1)C1CCc2ncsc2C1 (configuration not stated) | inactive | 1.9 µM (active) | inactive | inactive | inactive | – | – | – | –
N[C@@H](CCNCc1ccc(Cl)cc1)C(=O)N1CCCCC1 | inactive | 10.7 µM (active) | inactive | inactive | inactive | – | – | – | –
c1ccc2c(Nc3nnc(-c4ccncc4)s3)cccc2c1 | inactive | inactive | 6.01 µM (active) | inactive | inactive | – | – | – | –
Cc1nc2cc(-c3cc(F)cc(C#N)c3)ccc2s1 | inactive | inactive | 10.7 µM (active) | inactive | inactive | – | – | – | –
O=[N+]([O-])c1cc(Cl)ccc1S(=O)(=O)N1CCN(Cc2ccccc2)CC1 | inactive | 0.756 µM (active) | inactive | inactive | inactive | – | – | – | –
CC(=O)N[C@H](Cc1c[nH]c2ccccc12)C(=O)OCc1cc(C(F)(F)F)cc(C(F)(F)F)c1 | inactive | 19 µM (active) | 1.9 µM (active) | inactive | inactive | – | – | – | –
CCCC(=O)Nc1cccc(NC(=O)c2ccccc2Br)c1 | inactive | inactive | inactive | inactive | inactive | – | – | – | –
Cc1cc(Cn2cnc3c2CC(C(=O)O)N(C(=O)C(c2ccccc2)c2ccccc2)C3)ccc1N(C)C (configuration not stated) | inactive | inactive | inactive | inactive | inactive | – | – | – | –
CN[C@H](CNC(=O)N1CCC[C@@H]([C@@H](OCCNC(=O)OC)c2cccc(Cl)c2)C1)C[C@H]1CCCOC1 | inactive | 19 µM (active) | inactive | inactive | inactive | – | – | – | –
CN1CCN(c2nc(-c3ccc(C(=O)NC4(C(=O)NCC#N)CCCCC4)cc3)cs2)CC1 | inactive | inactive | 12 µM (active) | inactive | inactive | – | – | – | –
CCOC(=O)C(CCc1ccccc1)NC1CCCN2CCCC(C(=O)O)N2C1=O (configuration not stated) | inactive | inactive | inactive | inactive | inactive | – | – | – | –
Cc1cccc(NC(=O)CN2CCC(c3ccccn3)CC2)c1 | inactive | 13.5 µM (active) | 3.38 µM (active) | inactive | inactive | – | – | – | –
Cn1cc(CCn2cnc(-c3cnn(C)c3)c2-c2ccc(C#N)cc2)cn1 | inactive | inactive | inactive | inactive | inactive | – | – | – | –
COC(=O)C(CC1CCCC1)c1ccc(S(C)(=O)=O)cc1 (configuration not stated) | inactive | 12 µM (active) | 4.77 µM (active) | inactive | inactive | – | – | – | –

SMILES | Potency [1] | Potency [2] | Potency [3] | Potency [4] | Potency [5] | activity [6] [%] | activity change, negative = inhibition [7] [%] | activity [8] [%] | activity [9] [%]
Nc1c(-c2ccccc2)nc(Cl)c2c(O)n[nH]c(=O)c12 | inactive | inactive | 10.7 µM (active) | inactive | inactive | – | – | – | –
COc1ccc(-n2[nH]c3c(cnc4ccccc43)c2=O)cc1 | inactive | inactive | inactive | inactive | inactive | – | – | – | –
c1cc(-c2cc(C3CCNCC3)[nH]n2)ccn1 | inactive | 15.1 µM (active) | inactive | inactive | inactive | – | – | – | –
CC(=O)Nc1cccc2c1c(Sc1ccc(Cl)cc1)c(C)n2CC(=O)O | inactive | inactive | 13.5 µM (active) | inactive | inactive | – | – | – | –
CCOC(=O)COc1ccc2c(c1)C[C@@H](NC[C@H](O)c1cccc(Cl)c1)CC2 | inactive | 0.756 µM (active) | 16.9 µM (active) | inactive | inactive | – | – | – | –
COc1cc2nc(=NC(=O)c3cccnc3)n3c(c2cc1OC)NCC3 | inactive | inactive | inactive | 4.59 µM (active) | 5.15 µM (active) | – | – | – | –
O=C(O)c1cc(C(F)(F)F)ccc1N1CC[C@H](OCc2ccccn2)C1 | inactive | inactive | 19 µM (active) | inactive | inactive | – | – | – | –
C[C@@H](c1ccccc1)N(C(N)=NC#N)c1cccc2ncccc12 | inactive | inactive | 10.7 µM (active) | inactive | inactive | – | – | – | –
COc1ccccc1Oc1c(NS(=O)(=O)c2ccc(C)cn2)nc(-c2ccncc2)nc1OC | inactive | inactive | 26.8 µM (active) | inactive | inactive | – | – | – | –
Cc1c(C)c(NCC(=O)N(C)C2CCN(Cc3ccc(C(N)=O)cc3)CC2)c(C)c(C)c1N | inactive | 21.3 µM (active) | 7.56 µM (active) | inactive | inactive | – | – | – | –
Cc1onc(-c2ccccc2Cl)c1C(=O)N(C)c1ccc(Cl)cc1 | inactive | inactive | 13.5 µM (active) | inactive | inactive | – | – | – | –
COc1ccc(-n2c(SCC#N)nc3sc4c(c3c2=O)CCCC4)cc1 | inactive | inactive | 4.77 µM (active) | inactive | inactive | – | – | – | –
CCCCNc1nc(N)c2[nH]c(=O)n(Cc3ccc(OCCN(C)C)nc3)c2n1 | inactive | inactive | inactive | inactive | inactive | – | – | – | –
COc1cccc(OC)c1-c1ccc(C[C@H](NC(=O)c2c(Cl)cccc2Cl)C(=O)O)cc1 | inactive | inactive | 13.5 µM (active) | inactive | inactive | – | – | – | –
Cn1c2ccc(NC(=O)c3ccccc3)cc2c(=O)n2nc(C(=O)O)cc12 | inactive | inactive | inactive | inactive | inactive | – | – | – | –
CCCCCC(=O)N1CCC[C@H]1C(=O)N[C@@H](Cc1ccc(O)cc1)C(=O)OC (Hexanoyl-Pro-Tyr-OMe) | inactive | inactive | 2.39 µM (active) | inactive | inactive | – | – | – | –
COC(=O)[C@H](Cc1cccc(C(=N)N)c1)[C@@H](C)NC(=O)c1ccc(-c2cc[n+]([O-])cc2)cc1 | inactive | inactive | inactive | inactive | inactive | -6.84 | 0 | 1.87 | -2.03
O=C(CCCCC1CCCCC1)N1CCC(c2cnc[nH]2)CC1 | inactive | 5.35 µM (active) | – | 23 µM (active) | – | – | – | – | –
Cc1cn(C[C@H](N)C(=O)O)c(=O)n(Cc2ccsc2C(=O)O)c1=O | inactive | inactive | inactive | inactive | inactive | – | – | – | –
